In PubChem BioAssay (Tox21):
Values without a mark were called inactive. Entries that show only a call come without a potency. The source made the active and inactive calls. Unless noted, calls come from the whole dose curve; as a rule, active = well fitted activation curve with a large enough effect in the repeat runs; inconclusive = weak or mixed curves; inactive = flat fitted curve, though single readings scatter.

target: Gonadotropin-releasing hormone receptor (Homo sapiens) (UniProt P30968); experiment: Human gonadotropin-releasing hormone receptor (GnRHR) small molecule agonists, calcium flux assay in GnRHR-HEK293 cells (AID 1920063; calls by dose curve; note: nearly all actives have a fitted effect of over 35% in size); conditions: calcium flux fluorescence, agonist mode; series mostly up to 57.6 µM
Sequence (P30968 whole entry, looked up): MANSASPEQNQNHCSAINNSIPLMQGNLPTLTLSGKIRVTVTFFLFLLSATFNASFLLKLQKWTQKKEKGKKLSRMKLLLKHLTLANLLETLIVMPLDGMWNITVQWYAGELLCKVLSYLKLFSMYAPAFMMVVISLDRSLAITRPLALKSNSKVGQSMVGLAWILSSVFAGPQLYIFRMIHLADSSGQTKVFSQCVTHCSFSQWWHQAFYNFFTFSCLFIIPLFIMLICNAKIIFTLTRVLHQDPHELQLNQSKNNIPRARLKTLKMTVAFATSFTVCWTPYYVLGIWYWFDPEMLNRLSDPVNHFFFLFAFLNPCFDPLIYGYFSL
How it was run: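 Agonist mode: compounds at 15 concentrations, in triplicate, went onto calcium dye-loaded GnRHR-HEK293 cells. Intracellular calcium was then followed as 480/540 nm fluorescence at 1 s intervals over 3 min.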

Question: For `CCCCCCCCCCCCCCBr`, which Potency is on record?
Answer: inactive

Question: With `Cc1ccc2c(c1)c1c3n2CCNC3CCC1` (stereo not drawn) as the molecule, how does the Potency read?
Answer: inactive

Question: How did the Potency turn out when `O=C(O)CCCC[P+](c1ccccc1)(c1ccccc1)c1ccccc1` was run?
Answer: inactive

Question: `CC(C)C1OCCN1CCOC(=O)NCCCCCCNC(=O)OCCN1CCOC1C(C)C` (stereo not drawn) was tested. Which Potency did it give?
Answer: inactive

Question: For `CCCCCCCCSCc1cc(C)c(O)c(CSCCCCCCCC)c1`, which Potency is on record?
Answer: inactive

Question: For `O=C(c1ccc(O)cc1)c1ccc(Cl)cc1`, which Potency is on record?
Answer: inactive

Question: How did the Potency turn out when `CC(=O)Oc1cc(C(C)C)c(OCCN(C)C)cc1C` was run?
Answer: inactive

Question: For `CN(C)CCCOC1(Cc2ccccc2)CCCCCC1`, which Potency is on record?
Answer: inactive

Question: With `CC(C(=O)O)c1ccc(CC2CCCC2=O)cc1` (stereo not drawn) as the molecule, how does the Potency read?
Answer: inactive

Question: With `Nc1ccc(S(=O)(=O)Nc2ccnn2-c2ccccc2)cc1` as the molecule, how does the activity change read?
Answer: -0.562% [at 11.8 µM, hits give high values]

Question: With `CC(C)Cn1cnc2c(N)nc3ccccc3c21` as the molecule, how does the activity change read?
Answer: -1.43% [at 11.8 µM, hits give high values]

Question: Which Potency does the source give for `Oc1cccc2[nH]ccc12` here?
Answer: inactive

Question: `C/C=C\C/C=C/CCCCCCCCOC(C)=O` was tested. Which Potency did it give?
Answer: inactive

Question: Which Potency does the source give for `CC(C)OCC1CO1` (stereo not drawn) here?
Answer: inactive

Question: How did the Potency turn out when `CCOC(=O)N1CCC(Nc2ccc(Cl)cc2N)CC1` was run?
Answer: inactive

Question: For `CC(C)(O)c1ccc(CNC(=O)c2cccnc2Oc2ccc(F)cc2)cc1`, which Potency is on record?
Answer: inactive

Question: Which Potency does the source give for `NCC1CCC(C(=O)Oc2ccc(CCC(=O)O)cc2)CC1` (stereo not drawn) here?
Answer: inactive

Question: With `O=C(CCCl)NCc1ccccc1` as the molecule, how does the Potency read?
Answer: inactive

Question: For `CCCC(=O)c1cc(O)c(O)cc1O`, which Potency is on record?
Answer: inactive

Question: How did the Potency turn out when `CCN1CCCC1CNC(=O)c1cc(S(=O)(=O)CC)c(N)cc1OC` (stereo not drawn) was run?
Answer: inactive

Question: For `O=C(CCOCCOCCOCCOCCC(=O)Nc1c(I)cc(I)c(C(=O)O)c1I)Nc1c(I)cc(I)c(C(=O)O)c1I`, which Potency is on record?
Answer: inactive

Question: With `CC(C)C(=O)Nc1cccc(C(F)(F)F)c1` as the molecule, how does the Potency read?
Answer: inactive

Question: With `Clc1ccnc(Cl)n1` as the molecule, how does the Potency read?
Answer: inactive

target: KiSS-1 receptor (Homo sapiens) (UniProt Q969F8); experiment: Human kisspeptin (KISS1R) small molecule agonists, calcium flux assay in KISS1R-HEK293 cells (AID 1920064); conditions: KISS1R-HEK293, calcium flux fluorescence, agonist; series mostly up to 76.8 µM
Sequence (Q969F8 whole entry, looked up): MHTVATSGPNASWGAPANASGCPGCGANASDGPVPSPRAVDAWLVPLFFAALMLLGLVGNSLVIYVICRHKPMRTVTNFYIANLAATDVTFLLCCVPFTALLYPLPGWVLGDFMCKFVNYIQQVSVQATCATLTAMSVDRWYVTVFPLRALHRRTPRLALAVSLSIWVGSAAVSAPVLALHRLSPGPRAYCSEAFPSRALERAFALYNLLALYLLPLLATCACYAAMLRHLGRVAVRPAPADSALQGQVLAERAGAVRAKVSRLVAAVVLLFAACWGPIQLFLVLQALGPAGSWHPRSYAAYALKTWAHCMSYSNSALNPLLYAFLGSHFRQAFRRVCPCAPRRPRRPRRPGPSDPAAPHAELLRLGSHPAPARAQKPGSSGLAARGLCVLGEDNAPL
How it was run: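 Agonist mode: intracellular calcium rise tracked at 1 s intervals over 3 min (480/540 nm) immediately after compound addition to dye-loaded KISS1R-HEK293 stable cells. Each compound tested at 15 concentrations in triplicate.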

Question: How did the outcome turn out when `O=C(O)c1cc(C(=O)O)c(C(=O)O)cc1C(=O)O` was run?
Answer: inactive

Question: For `O=S(=O)(O)c1ccc(N=Nc2c(O)ccc3ccccc23)cc1`, which outcome is on record?
Answer: inactive

Question: For `COS(=O)(=O)C(F)(F)F`, which outcome is on record?
Answer: inactive

Question: Which outcome does the source give for `O=C(NS(=O)(=O)/C=C/c1ccccc1)c1ccc(F)cc1Cl` here?
Answer: inactive

Question: `CC(C)(Sc1cc(C(C)(C)C)c(O)c(C(C)(C)C)c1)Sc1cc(C(C)(C)C)c(O)c(C(C)(C)C)c1` was tested. Which outcome did it give?
Answer: inactive

Question: How did the outcome turn out when `Nc1c(N=Nc2ccc(-c3ccc(N=Nc4cc(S(=O)(=O)O)c5ccccc5c4N)cc3)cc2)cc(S(=O)(=O)O)c2ccccc12` was run?
Answer: inactive

Question: With `CC(C)NCCCC1(C(N)=O)c2ccccc2-c2ccccc21` as the molecule, how does the outcome read?
Answer: inactive

Question: For `CCCCCc1ccc(N)cc1`, which outcome is on record?
Answer: inactive

Question: Which outcome does the source give for `CC/C=C\CCOC(=O)c1ccccc1O` here?
Answer: inactive

Question: Which outcome does the source give for `CCCCCCCCCCCCCCNCCO` here?
Answer: inactive

Question: Which outcome does the source give for `O=C1OC(O)C(C(Cl)Cl)=C1Cl` (stereo not drawn) here?
Answer: inactive

Question: With `Cc1cc2c(s1)Nc1ccccc1N=C2N1CCN(C)CC1` as the molecule, how does the outcome read?
Answer: inactive

Question: For `CC1(C)CC(OC(=O)CCCCCCCCC(=O)OC2CC(C)(C)NC(C)(C)C2)CC(C)(C)N1`, which activation is on record?
Answer: 3.13% [at 15.8 µM]

Question: Which outcome does the source give for `C=CC(=O)OCCOCCOC(=O)C=C` here?
Answer: inactive

Question: `FC(F)(F)C(F)(F)C(F)(F)C(F)(F)C(F)(F)C(F)(F)C(F)(F)C(F)(F)Br` was tested. Which outcome did it give?
Answer: inactive

Question: How did the outcome turn out when `C=CC(=O)OCCOCC(CC)(COCCOC(=O)C=C)COCCOC(=O)C=C` was run?
Answer: inactive

Question: With `C[C@H]1O[C@H](O[C@H]2[C@H](O)[C@@H](O)[C@@H](O[C@H]3[C@H](O)[C@@H](O)[C@H](O)O[C@@H]3CO)O[C@@H]2CO)[C@H](O)[C@@H](O)[C@@H]1N[C@H]1C=C(CO)[C@@H](O)[C@H](O)[C@H]1O` as the molecule, how does the outcome read?
Answer: inactive

Question: For `CCCCCCCCCCCCCCBr`, which outcome is on record?
Answer: inactive

Question: Which outcome does the source give for `Cc1ccc2c(c1)c1c3n2CCNC3CCC1` (stereo not drawn) here?
Answer: inactive

Question: For `O=C(O)CCCC[P+](c1ccccc1)(c1ccccc1)c1ccccc1`, which outcome is on record?
Answer: inactive

Question: `CC(C)C1OCCN1CCOC(=O)NCCCCCCNC(=O)OCCN1CCOC1C(C)C` (stereo not drawn) was tested. Which outcome did it give?
Answer: inactive

Question: With `CCCCCCCCSCc1cc(C)c(O)c(CSCCCCCCCC)c1` as the molecule, how does the outcome read?
Answer: inactive

Question: `O=C(c1ccc(O)cc1)c1ccc(Cl)cc1` was tested. Which outcome did it give?
Answer: inactive

Question: For `CC(=O)Oc1cc(C(C)C)c(OCCN(C)C)cc1C`, which outcome is on record?
Answer: inactive

Question: With `CN(C)CCCOC1(Cc2ccccc2)CCCCCC1` as the molecule, how does the outcome read?
Answer: inactive

Question: Which outcome does the source give for `CC(C(=O)O)c1ccc(CC2CCCC2=O)cc1` (stereo not drawn) here?
Answer: inactive

Question: How did the activation turn out when `Nc1ccc(S(=O)(=O)Nc2ccnn2-c2ccccc2)cc1` was run?
Answer: 15% [at 15.8 µM]

Question: Which activation does the source give for `CC(C)Cn1cnc2c(N)nc3ccccc3c21` here?
Answer: 1.32% [at 15.8 µM]

Question: `Oc1cccc2[nH]ccc12` was tested. Which outcome did it give?
Answer: inactive

Question: `C/C=C\C/C=C/CCCCCCCCOC(C)=O` was tested. Which outcome did it give?
Answer: inactive

Question: With `CC(C)OCC1CO1` (stereo not drawn) as the molecule, how does the outcome read?
Answer: inactive

Question: Which outcome does the source give for `CCOC(=O)N1CCC(Nc2ccc(Cl)cc2N)CC1` here?
Answer: inactive

Question: With `CC(C)(O)c1ccc(CNC(=O)c2cccnc2Oc2ccc(F)cc2)cc1` as the molecule, how does the outcome read?
Answer: inactive

Question: For `NCC1CCC(C(=O)Oc2ccc(CCC(=O)O)cc2)CC1` (stereo not drawn), which outcome is on record?
Answer: inactive

Question: Which outcome does the source give for `O=C(CCCl)NCc1ccccc1` here?
Answer: inactive

Question: Which outcome does the source give for `CCCC(=O)c1cc(O)c(O)cc1O` here?
Answer: inactive

Question: For `CCN1CCCC1CNC(=O)c1cc(S(=O)(=O)CC)c(N)cc1OC` (stereo not drawn), which outcome is on record?
Answer: inactive

Question: Which outcome does the source give for `O=C(CCOCCOCCOCCOCCC(=O)Nc1c(I)cc(I)c(C(=O)O)c1I)Nc1c(I)cc(I)c(C(=O)O)c1I` here?
Answer: inactive

Question: Which outcome does the source give for `CC(C)C(=O)Nc1cccc(C(F)(F)F)c1` here?
Answer: inactive

Question: Which outcome does the source give for `Clc1ccnc(Cl)n1` here?
Answer: inactive
